Source: PubChem BioAssay
SW480 rerep = A quantitative high throughput screen for small molecules that induce DNA re-replication in SW480 colon adenocarcinoma cells; SW480 DNA re-replication, Hoechst DNA content imaging, 48 h; Potency, µM (highest dose often 46.1 µM), actives largely listed as activators; 1.8% of 340,000 active; AID 624297, 2012; further: nearly all actives have a fitted effect of over 55% in size
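Compounds, transferred as 23 nL by pin tool, were incubated with cells for 48 hr; DNA content per nucleus was then quantified by Hoechst staining and fluorescence plate imaging.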
Gal4-VP16 FLuc = VP16 counterscreen qHTS for inhibitors of ROR gamma transcriptional activity; Drosophila S2 Gal4-VP16 UAS-luciferase, luminescence, 20 h; Potency, µM (top dose mostly 53.6 µM), most hits filed as inhibitors; 3.5% of 310,000 active;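 further: Gal4-VP16 expression switched on by copper sulfate through the metallothionein promoter; nearly all actives have a fitted effect of over 50% in size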
MCF10A rerep = A quantitative high throughput screen for small molecules that induce DNA re-replication in MCF 10a normal breast cells. MCF 10A DNA re-replication, Hoechst nuclear intensity, 48 h. Potency, µM (highest dose often 46.1 µM), most hits filed as activators. 2.9% of 350,000 active. AID 624296, 2012; further: nearly all actives have a fitted effect of over 50% in size
IL1B secr inh = qHTS for Inhibitors of Inflammasome Signaling: IL-1-beta AlphaLISA Primary Screen. activity change, % at 57.5 µM. THP-1 LPS/ATP IL-1B secretion, AlphaLISA, 16 h; stronger effect = lower value. 4.7% of 360,000 active. AID 743279, 2014; in the data active means activity change below about -50%; inconclusive means mostly about -30% to -49%
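Secreted IL-1B measured by AlphaLISA bead assay after 16 h compound exposure of THP-1 cells; compounds (final up to 57.5 uM) added 1 h before LPS (250 ng/mL) and ATP (1.25 mM) stimulation; lower signal means less secretion.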
RORg inh = qHTS for inhibitors of ROR gamma transcriptional activity. Nuclear receptor ROR-gamma (Mus musculus), P51450. Drosophila S2 Gal4-RORgamma UAS-luciferase reporter, 20 h. Potency, µM (top dose mostly 53.6 µM), actives largely listed as inhibitors. 5.4% of 310,000 active. AID 2551, 2010; further: nearly all actives have a fitted effect of over 60% in size
Target sequence (P51450 whole entry, looked up, the tested form may be a part): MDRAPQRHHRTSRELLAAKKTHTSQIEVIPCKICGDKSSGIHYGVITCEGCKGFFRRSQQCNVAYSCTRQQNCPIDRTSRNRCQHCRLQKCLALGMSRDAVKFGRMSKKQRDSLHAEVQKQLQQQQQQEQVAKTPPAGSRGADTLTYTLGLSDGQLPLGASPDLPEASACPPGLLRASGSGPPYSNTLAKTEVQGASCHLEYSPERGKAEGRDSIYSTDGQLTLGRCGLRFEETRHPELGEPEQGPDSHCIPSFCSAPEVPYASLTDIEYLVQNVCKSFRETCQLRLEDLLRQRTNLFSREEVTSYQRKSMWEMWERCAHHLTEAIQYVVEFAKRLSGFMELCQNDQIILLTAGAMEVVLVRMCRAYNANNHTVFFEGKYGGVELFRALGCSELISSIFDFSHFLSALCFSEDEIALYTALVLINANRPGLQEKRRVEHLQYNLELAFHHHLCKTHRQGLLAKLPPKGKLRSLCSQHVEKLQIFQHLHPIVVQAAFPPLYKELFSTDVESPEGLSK
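Luminescence from a UAS-regulated Photinus luciferase reporter in stably transfected Drosophila Schneider cells is measured; decreased signal marks ROR gamma inhibition. Fusion expression is induced by 700 uM copper sulfate for 20 hr.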
Large screens that a line does not name were inactive; ! = not active in a repeat. The list is not random: actives were taken first. Their share in the collection is about 11%. Unless noted, the call rests on the fitted dose curve; in most records, active means well fitted curve in the direction sought with a large enough effect; inconclusive means small, poorly fitted or top-dose-only effect, or another doubt; inactive means no such curve, though single readings can be large; an effect the other way counts as inactive or inconclusive.

O=S(=O)(Nc1ccc(-c2nc3cccnc3s2)cc1)c1cc(F)ccc1F	MCF10A rerep 20.6µM
CCOC(=O)C1CCN(C2=NC(=O)/C(=C/c3ccc(Cl)cc3)S2)CC1	IL1B secr inh -50
CN1CCN(c2ncnc3ccc(-c4cccnc4)cc23)CC1	none (no result: SW480 rerep, MCF10A rerep, IL1B secr inh)
c1ccc(-n2cc(CNCCc3cscn3)c(-c3ccc4c(c3)OCO4)n2)cc1	SW480 rerep inconclusive, IL1B secr inh -72.5
CSCC[C@H](NC(=O)[C@H](CCC(N)=O)NC(=O)[C@H](CCCCN)NC(=O)[C@H](CCCNC(=N)N)NC(=O)[C@H](Cc1ccc(O)cc1)NC(=O)[C@H](CCCNC(=N)N)NC(=O)[C@H](CO)NC(=O)[C@H](Cc1ccc(O)cc1)NC(=O)[C@H](CO)NC(=O)[C@H](CC(=O)O)NC(=O)[C@@H](NC(=O)[C@@H](N)Cc1ccccc1)[C@@H](C)O)C(=O)N[C@@H](C)C(=O)N[C@H](C(=O)N[C@@H](CCCCN)C(=O)N[C@@H](CCCCN)C(=O)N[C@@H](Cc1ccc(O)cc1)C(=O)N[C@@H](CC(C)C)C(=O)N[C@@H](C)C(=O)N[C@@H](C)C(=O)N[C@H](C(=O)N[C@@H](CC(C)C)C(=O)NCC(=O)N[C@@H](CCCCN)C(=O)N[C@@H](CCCNC(=N)N)C(=O)N[C@@H](Cc1ccc(O)cc1)C(=O)N[C@@H](CCCCN)C(=O)N[C@@H](CCC(N)=O)C(=O)N[C@@H](CCCNC(=N)N)C(=O)N[C@H](C(=O)N[C@@H](CCCCN)C(=O)N[C@@H](CC(N)=O)C(=O)N[C@@H](CCCCN)C(N)=O)C(C)C)C(C)C)C(C)C	none (no result: SW480 rerep, MCF10A rerep, IL1B secr inh)
O=C1N=C(N2CCOCC2)S/C1=C\c1ccc(-c2ccccc2Cl)o1	SW480 rerep 13µM, MCF10A rerep 2.9µM
CN(CC(=O)N/N=C/c1ccc(F)cc1)S(=O)(=O)c1ccccc1	none (no result: SW480 rerep, Gal4-VP16 FLuc, MCF10A rerep, RORg inh)
CC(=O)c1cccc(NC(=O)c2ccc([N+](=O)[O-])o2)c1	SW480 rerep inconclusive, MCF10A rerep 4.1µM, IL1B secr inh -87 (no result: Gal4-VP16 FLuc, RORg inh)
COc1cccc(CN2CC34CCC(CC3S2(=O)=O)O4)c1 (configuration not stated)	none (no result: SW480 rerep, MCF10A rerep, IL1B secr inh)
Cc1ccnc(NC(c2ccccc2)c2ccc3cccnc3c2O)c1 (configuration not stated)	SW480 rerep inconclusive, MCF10A rerep inconclusive (no result: Gal4-VP16 FLuc, RORg inh)
CCSc1cc(C)nc2c(-c3ccccc3)c(C)nn12	none
COc1ccc(OC)c(NC(=S)NCc2cccs2)c1	Gal4-VP16 FLuc inconclusive, RORg inh 14µM
CC1(C(=O)NC2CCN(Cc3ccccc3)CC2)CCN1Cc1ccc2ccccc2c1 (configuration not stated)	none (no result: SW480 rerep, Gal4-VP16 FLuc, MCF10A rerep, RORg inh)
COc1cccc(C2N(Cc3ccccc3)C(=O)C2(F)F)c1OC (configuration not stated)	none
COc1ccc2c(COC(=O)c3cccc(S(=O)(=O)NCC(C)C)c3)cc(=O)oc2c1	MCF10A rerep inconclusive
Cc1cccc2nc3ccccc3cc12	none (no result: Gal4-VP16 FLuc, RORg inh)
O=C1C(=O)N(CCN2CCOCC2)C(c2ccc([N+](=O)[O-])cc2)/C1=C(/O)c1ccc2c(c1)OCO2 (configuration not stated)	SW480 rerep inconclusive, Gal4-VP16 FLuc 11µM, RORg inh 7.9µM
Cc1ccccc1C(=O)N1CCc2ccccc2C1	MCF10A rerep 16.4µM
O=C(Nc1cccc(C(F)(F)F)c1)c1cccnc1NCCc1ccccc1	Gal4-VP16 FLuc inconclusive, MCF10A rerep inconclusive, IL1B secr inh -67.4, RORg inh inconclusive
COc1cc2c(cc1NC(=O)C(Cl)Cl)-c1ccc(NC(=O)C(Cl)Cl)cc1C2	SW480 rerep inconclusive, IL1B secr inh -97 (no result: Gal4-VP16 FLuc, RORg inh)
Clc1ccc(-c2ccnc3nc(N4CCOCC4)nn23)c(Cl)c1	none (no result: Gal4-VP16 FLuc, RORg inh)
CCCCCC1CCC(c2n[nH]c(=S)n2C)CC1 (configuration not stated)	Gal4-VP16 FLuc 3.98µM, RORg inh inconclusive
COC(=O)c1cccc(NC(=S)NCc2ccco2)c1	RORg inh inconclusive
CN(CCNC(=O)c1c[nH]c2c1ccc1ccccc12)CCNC(=O)c1c[nH]c2c1ccc1ccccc12	SW480 rerep inconclusive, MCF10A rerep inconclusive (no result: Gal4-VP16 FLuc, RORg inh)
O=C(NCc1ccccc1)C(C1CC1)n1c(=O)c(-c2ccco2)nc2ccccc21 (configuration not stated)	none (no result: SW480 rerep, Gal4-VP16 FLuc, MCF10A rerep, RORg inh)
OCCNc1nc(Nc2ccc(Br)cc2)nc2ccccc12	MCF10A rerep inconclusive, IL1B secr inh -101
Cc1cn([C@H]2C[C@H](O)[C@@H](CNCc3ccc(F)c(N4CCOCC4)c3)O2)c(=O)[nH]c1=O	none (no result: SW480 rerep, Gal4-VP16 FLuc, MCF10A rerep, RORg inh)
O=C(C[C@H]1C[C@H](C(=O)N2CCCCC2)[C@@]2(CCc3ccccc3)c3[nH]c4cc(-c5ccco5)ccc4c3CCN2C1=O)NCc1cccc(C(F)(F)F)c1	SW480 rerep inconclusive (no result: Gal4-VP16 FLuc, RORg inh)
CC(=O)c1c(C)[nH]c(-c2ccccc2)c1C	Gal4-VP16 FLuc inconclusive
CC(C)c1ccc(-n2c(-c3ccccc3)c[n+]3c2CCc2ccccc2-3)cc1	Gal4-VP16 FLuc 3.5µM, MCF10A rerep inconclusive, IL1B secr inh -114, RORg inh 4.5µM
CCOC(=O)[C@]12CCCC=C1N(Cc1cccc3ccccc13)C(=O)[C@H](CC(=O)NCC1CCCCC1)C2	none (no result: SW480 rerep, Gal4-VP16 FLuc, MCF10A rerep, RORg inh)
O=Cc1cccc(Br)c1	none (no result: SW480 rerep, MCF10A rerep, IL1B secr inh)
S=C1NC[C@H](CC2CCCCC2)N1CC1CCCCC1	Gal4-VP16 FLuc 5.01µM, MCF10A rerep inconclusive, RORg inh 0.891µM
N#Cc1ccc(OCC(=O)N(C2CCCCC2)C2CCS(=O)(=O)C2)cc1 (configuration not stated)	MCF10A rerep inconclusive (no result: Gal4-VP16 FLuc, RORg inh)
CC(C)(O)CCC(C)(C)O	none
CC1CCCC(NC(=S)Nc2ccc(SC(F)F)cc2)C1C (configuration not stated)	SW480 rerep inconclusive, Gal4-VP16 FLuc 5µM, MCF10A rerep inconclusive, RORg inh 0.5µM
CCOc1cccc2cc(C(=O)NCc3ccc(Cl)cc3)c(=N)oc12	MCF10A rerep inconclusive, IL1B secr inh -65
CCOC(=O)c1ccc(NC(=S)N(CCCN2CCCC2)Cc2ccco2)cc1	IL1B secr inh -67.2
CC[C@H]1C(c2ccc(F)cc2)=NN(c2ccccc2)[C@@H]1CO	SW480 rerep inconclusive, Gal4-VP16 FLuc inconclusive, MCF10A rerep 6.51µM
CN(Cc1ccccc1)C(=O)c1cccc(NC(=O)Cc2ccc(NC(=O)C3CCN(C(=O)C4CCCCC4)CC3)cc2)c1	none (no result: Gal4-VP16 FLuc, RORg inh)
COc1cc(/C=N/Nc2nc(Nc3ccccc3)nc(-n3nc(C)cc3C)n2)cc(OC)c1OC	SW480 rerep inconclusive, Gal4-VP16 FLuc 6.31µM, MCF10A rerep 14.6µM, IL1B secr inh -64.2, RORg inh 5.01µM
CC(C)CNc1ncnc2c1ncn2[C@H]1CN(CCc2ccccc2)C[C@@H](CO)O1	IL1B secr inh -71.1 (no result: SW480 rerep, Gal4-VP16 FLuc, MCF10A rerep, RORg inh)
CCCCc1nc(NCCO)c(C#N)c2c1CCCC2	none
CCOC(=O)c1ccc(NC(=O)CSc2nc(=O)n(CCN3CCOCC3)c3c2CCC3)cc1	IL1B secr inh inconclusive (no result: Gal4-VP16 FLuc, RORg inh)
COc1cc(/C=N/N=C2/C(=O)Nc3ccccc32)ccc1O	MCF10A rerep inconclusive, IL1B secr inh inconclusive
O=C1[C@@H]2[C@H]3CC[C@H](C3)[C@@H]2C(=O)N1O	SW480 rerep inconclusive, MCF10A rerep 1.2µM
COc1ccc(CCNC(=O)c2cc(-c3ccccn3)nc3c(Cl)cccc23)cc1OC	MCF10A rerep inconclusive
C/C(=N\Nc1nc(C)cc(-c2ccccc2)n1)c1ccc(F)cc1	Gal4-VP16 FLuc 7.1µM, RORg inh 3.2µM
